Test results taken from ChEMBL document CHEMBL1961873, “Compounds: GSK PKIS; Assays: Nanosyn kinase panel” (2012).

Columns and labels:
[1] = molecular target: T1, Tyrosine-protein kinase receptor TYRO3 (Homo sapiens) (UniProt Q06418); details: at 1 µM
T1 sequence (whole entry): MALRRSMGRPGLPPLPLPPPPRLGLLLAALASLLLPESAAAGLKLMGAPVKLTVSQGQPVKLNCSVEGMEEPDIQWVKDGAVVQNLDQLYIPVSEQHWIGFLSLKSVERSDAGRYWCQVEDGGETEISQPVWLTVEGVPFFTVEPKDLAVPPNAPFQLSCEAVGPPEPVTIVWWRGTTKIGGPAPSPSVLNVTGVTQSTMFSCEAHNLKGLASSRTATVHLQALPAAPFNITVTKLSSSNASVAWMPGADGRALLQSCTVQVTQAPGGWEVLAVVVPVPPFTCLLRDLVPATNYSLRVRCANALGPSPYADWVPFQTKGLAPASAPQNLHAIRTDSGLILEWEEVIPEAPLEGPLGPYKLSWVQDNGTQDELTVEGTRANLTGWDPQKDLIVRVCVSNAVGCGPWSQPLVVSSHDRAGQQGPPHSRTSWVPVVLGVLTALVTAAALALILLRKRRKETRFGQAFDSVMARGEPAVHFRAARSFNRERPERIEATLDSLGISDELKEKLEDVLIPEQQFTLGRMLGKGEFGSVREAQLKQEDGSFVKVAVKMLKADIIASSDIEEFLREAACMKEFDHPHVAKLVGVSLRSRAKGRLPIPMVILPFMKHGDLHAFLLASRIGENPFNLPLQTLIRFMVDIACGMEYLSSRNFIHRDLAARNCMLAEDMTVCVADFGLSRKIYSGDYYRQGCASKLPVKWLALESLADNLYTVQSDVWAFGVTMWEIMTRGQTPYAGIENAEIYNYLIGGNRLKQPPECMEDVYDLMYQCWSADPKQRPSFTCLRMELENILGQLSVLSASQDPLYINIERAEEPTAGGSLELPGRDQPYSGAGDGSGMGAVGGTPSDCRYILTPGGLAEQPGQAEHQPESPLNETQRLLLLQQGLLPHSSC

[2] = molecular target: Tyrosine-protein kinase Yes (Homo sapiens) (UniProt P07947); details: at 0.1 µM
[3] = molecular target: Tyrosine-protein kinase Yes (Homo sapiens) (UniProt P07947); details: at 1 µM
[4] = molecular target: T2, Tyrosine-protein kinase ZAP-70 (Homo sapiens) (UniProt P43403); details: at 0.1 µM
T2 sequence (whole entry): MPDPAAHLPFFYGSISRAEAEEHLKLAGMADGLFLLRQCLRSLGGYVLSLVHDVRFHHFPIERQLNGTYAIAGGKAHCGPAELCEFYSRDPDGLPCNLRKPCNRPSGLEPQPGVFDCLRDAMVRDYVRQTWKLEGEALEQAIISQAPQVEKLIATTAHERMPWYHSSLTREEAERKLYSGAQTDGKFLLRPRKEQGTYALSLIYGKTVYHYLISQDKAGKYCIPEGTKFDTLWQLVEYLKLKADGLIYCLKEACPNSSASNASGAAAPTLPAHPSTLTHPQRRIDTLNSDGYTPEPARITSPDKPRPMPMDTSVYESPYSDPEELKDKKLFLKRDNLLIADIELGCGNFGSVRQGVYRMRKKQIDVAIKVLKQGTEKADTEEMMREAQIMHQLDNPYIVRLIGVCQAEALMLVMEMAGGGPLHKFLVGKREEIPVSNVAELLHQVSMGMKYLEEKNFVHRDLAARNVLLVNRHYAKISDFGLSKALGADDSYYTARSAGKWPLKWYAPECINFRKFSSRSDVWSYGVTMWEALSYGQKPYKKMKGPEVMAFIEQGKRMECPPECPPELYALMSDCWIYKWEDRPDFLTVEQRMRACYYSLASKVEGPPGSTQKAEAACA

[5] = molecular target: T2, Tyrosine-protein kinase ZAP-70 (Homo sapiens); details: at 1 µM
[6] = molecular target: Serine/threonine-protein kinase B-raf (Homo sapiens) (UniProt P15056); details: at 0.1 µM
[7] = molecular target: Serine/threonine-protein kinase B-raf (Homo sapiens) (UniProt P15056); details: at 1 µM
[8] = tested on: Serine/threonine-protein kinase B-raf (Homo sapiens), P15056 [V600E]; details: at 0.1 µM
[9] = tested on: Serine/threonine-protein kinase B-raf (Homo sapiens), P15056 [V600E]; details: at 1 µM
[10] = molecular target: RAF proto-oncogene serine/threonine-protein kinase (Homo sapiens) (UniProt P04049); details: at 0.1 µM
[11] = molecular target: RAF proto-oncogene serine/threonine-protein kinase (Homo sapiens) (UniProt P04049); details: at 1 µM
[12] = molecular target: T3, Interleukin-1 receptor-associated kinase 4 (Homo sapiens) (UniProt Q9NWZ3); details: at 0.1 µM
T3 sequence (whole entry): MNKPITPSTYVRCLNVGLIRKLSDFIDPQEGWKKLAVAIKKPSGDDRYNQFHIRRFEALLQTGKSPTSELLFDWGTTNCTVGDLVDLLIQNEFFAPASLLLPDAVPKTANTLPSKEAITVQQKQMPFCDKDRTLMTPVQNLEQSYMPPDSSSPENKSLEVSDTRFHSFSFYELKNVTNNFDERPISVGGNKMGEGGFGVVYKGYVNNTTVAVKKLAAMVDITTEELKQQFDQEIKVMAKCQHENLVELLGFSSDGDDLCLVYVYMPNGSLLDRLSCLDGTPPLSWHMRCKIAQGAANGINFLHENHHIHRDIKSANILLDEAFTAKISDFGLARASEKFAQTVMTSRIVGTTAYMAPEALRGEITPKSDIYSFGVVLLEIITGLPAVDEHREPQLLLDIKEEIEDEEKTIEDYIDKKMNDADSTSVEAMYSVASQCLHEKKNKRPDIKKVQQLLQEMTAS

[13] = molecular target: T3, Interleukin-1 receptor-associated kinase 4 (Homo sapiens); details: at 1 µM
[14] = molecular target: Leucine-rich repeat serine/threonine-protein kinase 2 (Homo sapiens) (UniProt Q5S007); details: at 0.1 µM
[15] = molecular target: Leucine-rich repeat serine/threonine-protein kinase 2 (Homo sapiens) (UniProt Q5S007); details: at 1 µM
[16] = tested on: Leucine-rich repeat serine/threonine-protein kinase 2 (Homo sapiens), Q5S007 [G2019S]; details: at 0.1 µM
[17] = tested on: Leucine-rich repeat serine/threonine-protein kinase 2 (Homo sapiens), Q5S007 [G2019S]; details: at 1 µM

Serine/threonine-protein kinase B-raf (Homo sapiens), P15056 [V600E], sequence (P15056 whole entry V600E): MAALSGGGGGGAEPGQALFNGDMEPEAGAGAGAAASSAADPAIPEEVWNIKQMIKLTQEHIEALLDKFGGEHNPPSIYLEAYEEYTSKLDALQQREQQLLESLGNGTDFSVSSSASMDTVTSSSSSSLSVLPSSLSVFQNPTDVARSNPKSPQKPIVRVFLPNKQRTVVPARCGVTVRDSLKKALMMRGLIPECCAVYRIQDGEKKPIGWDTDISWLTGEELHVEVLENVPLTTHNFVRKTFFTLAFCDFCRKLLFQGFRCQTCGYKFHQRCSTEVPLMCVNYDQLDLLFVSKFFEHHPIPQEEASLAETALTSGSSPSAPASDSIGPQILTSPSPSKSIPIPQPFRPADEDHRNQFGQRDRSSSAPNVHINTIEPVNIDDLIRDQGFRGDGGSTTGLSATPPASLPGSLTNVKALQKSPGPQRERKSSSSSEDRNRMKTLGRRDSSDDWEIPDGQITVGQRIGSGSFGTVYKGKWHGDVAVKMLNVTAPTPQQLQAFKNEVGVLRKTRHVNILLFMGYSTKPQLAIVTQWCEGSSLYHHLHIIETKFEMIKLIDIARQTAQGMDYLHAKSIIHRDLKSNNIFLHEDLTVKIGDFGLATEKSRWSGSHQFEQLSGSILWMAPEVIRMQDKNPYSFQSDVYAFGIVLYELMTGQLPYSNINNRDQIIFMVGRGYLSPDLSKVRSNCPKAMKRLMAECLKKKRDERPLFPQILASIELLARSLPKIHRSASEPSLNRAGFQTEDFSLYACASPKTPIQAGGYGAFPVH
Tyrosine-protein kinase Yes (Homo sapiens), sequence (P07947 2-543 limits assumed): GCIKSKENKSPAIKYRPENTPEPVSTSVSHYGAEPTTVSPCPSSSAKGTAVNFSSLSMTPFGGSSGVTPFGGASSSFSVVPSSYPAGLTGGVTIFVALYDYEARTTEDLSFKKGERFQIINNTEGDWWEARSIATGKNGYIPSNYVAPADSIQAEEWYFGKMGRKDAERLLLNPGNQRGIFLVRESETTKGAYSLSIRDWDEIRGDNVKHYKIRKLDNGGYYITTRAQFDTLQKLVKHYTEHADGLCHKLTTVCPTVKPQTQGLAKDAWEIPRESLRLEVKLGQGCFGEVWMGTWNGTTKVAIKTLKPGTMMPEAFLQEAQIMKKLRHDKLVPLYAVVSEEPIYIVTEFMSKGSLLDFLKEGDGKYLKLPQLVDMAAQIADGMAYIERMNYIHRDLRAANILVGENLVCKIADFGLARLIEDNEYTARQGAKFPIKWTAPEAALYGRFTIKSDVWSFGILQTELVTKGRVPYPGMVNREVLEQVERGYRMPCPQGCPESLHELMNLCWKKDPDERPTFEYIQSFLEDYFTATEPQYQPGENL
RAF proto-oncogene serine/threonine-protein kinase (Homo sapiens), sequence (P04049 whole entry): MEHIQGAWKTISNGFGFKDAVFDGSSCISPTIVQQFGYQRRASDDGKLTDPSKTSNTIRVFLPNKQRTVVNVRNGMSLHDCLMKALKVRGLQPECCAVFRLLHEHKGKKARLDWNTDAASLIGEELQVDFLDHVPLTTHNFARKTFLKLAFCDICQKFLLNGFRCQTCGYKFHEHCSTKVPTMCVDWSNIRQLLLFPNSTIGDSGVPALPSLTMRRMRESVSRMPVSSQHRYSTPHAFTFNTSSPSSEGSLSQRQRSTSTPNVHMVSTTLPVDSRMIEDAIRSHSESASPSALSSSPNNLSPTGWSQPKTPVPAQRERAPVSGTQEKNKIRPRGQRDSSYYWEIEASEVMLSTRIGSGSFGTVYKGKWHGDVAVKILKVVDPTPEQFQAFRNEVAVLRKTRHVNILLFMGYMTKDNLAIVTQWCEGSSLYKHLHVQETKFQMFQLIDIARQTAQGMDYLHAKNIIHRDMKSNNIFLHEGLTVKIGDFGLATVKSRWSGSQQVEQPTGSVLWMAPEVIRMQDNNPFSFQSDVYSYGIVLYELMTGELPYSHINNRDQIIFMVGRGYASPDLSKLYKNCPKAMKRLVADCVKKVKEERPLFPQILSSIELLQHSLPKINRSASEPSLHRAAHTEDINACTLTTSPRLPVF
Serine/threonine-protein kinase B-raf (Homo sapiens), sequence (P15056 whole entry): as the sequence (P15056 whole entry V600E) above, with E600V counted along it
Leucine-rich repeat serine/threonine-protein kinase 2 (Homo sapiens), sequence (Q5S007 whole entry): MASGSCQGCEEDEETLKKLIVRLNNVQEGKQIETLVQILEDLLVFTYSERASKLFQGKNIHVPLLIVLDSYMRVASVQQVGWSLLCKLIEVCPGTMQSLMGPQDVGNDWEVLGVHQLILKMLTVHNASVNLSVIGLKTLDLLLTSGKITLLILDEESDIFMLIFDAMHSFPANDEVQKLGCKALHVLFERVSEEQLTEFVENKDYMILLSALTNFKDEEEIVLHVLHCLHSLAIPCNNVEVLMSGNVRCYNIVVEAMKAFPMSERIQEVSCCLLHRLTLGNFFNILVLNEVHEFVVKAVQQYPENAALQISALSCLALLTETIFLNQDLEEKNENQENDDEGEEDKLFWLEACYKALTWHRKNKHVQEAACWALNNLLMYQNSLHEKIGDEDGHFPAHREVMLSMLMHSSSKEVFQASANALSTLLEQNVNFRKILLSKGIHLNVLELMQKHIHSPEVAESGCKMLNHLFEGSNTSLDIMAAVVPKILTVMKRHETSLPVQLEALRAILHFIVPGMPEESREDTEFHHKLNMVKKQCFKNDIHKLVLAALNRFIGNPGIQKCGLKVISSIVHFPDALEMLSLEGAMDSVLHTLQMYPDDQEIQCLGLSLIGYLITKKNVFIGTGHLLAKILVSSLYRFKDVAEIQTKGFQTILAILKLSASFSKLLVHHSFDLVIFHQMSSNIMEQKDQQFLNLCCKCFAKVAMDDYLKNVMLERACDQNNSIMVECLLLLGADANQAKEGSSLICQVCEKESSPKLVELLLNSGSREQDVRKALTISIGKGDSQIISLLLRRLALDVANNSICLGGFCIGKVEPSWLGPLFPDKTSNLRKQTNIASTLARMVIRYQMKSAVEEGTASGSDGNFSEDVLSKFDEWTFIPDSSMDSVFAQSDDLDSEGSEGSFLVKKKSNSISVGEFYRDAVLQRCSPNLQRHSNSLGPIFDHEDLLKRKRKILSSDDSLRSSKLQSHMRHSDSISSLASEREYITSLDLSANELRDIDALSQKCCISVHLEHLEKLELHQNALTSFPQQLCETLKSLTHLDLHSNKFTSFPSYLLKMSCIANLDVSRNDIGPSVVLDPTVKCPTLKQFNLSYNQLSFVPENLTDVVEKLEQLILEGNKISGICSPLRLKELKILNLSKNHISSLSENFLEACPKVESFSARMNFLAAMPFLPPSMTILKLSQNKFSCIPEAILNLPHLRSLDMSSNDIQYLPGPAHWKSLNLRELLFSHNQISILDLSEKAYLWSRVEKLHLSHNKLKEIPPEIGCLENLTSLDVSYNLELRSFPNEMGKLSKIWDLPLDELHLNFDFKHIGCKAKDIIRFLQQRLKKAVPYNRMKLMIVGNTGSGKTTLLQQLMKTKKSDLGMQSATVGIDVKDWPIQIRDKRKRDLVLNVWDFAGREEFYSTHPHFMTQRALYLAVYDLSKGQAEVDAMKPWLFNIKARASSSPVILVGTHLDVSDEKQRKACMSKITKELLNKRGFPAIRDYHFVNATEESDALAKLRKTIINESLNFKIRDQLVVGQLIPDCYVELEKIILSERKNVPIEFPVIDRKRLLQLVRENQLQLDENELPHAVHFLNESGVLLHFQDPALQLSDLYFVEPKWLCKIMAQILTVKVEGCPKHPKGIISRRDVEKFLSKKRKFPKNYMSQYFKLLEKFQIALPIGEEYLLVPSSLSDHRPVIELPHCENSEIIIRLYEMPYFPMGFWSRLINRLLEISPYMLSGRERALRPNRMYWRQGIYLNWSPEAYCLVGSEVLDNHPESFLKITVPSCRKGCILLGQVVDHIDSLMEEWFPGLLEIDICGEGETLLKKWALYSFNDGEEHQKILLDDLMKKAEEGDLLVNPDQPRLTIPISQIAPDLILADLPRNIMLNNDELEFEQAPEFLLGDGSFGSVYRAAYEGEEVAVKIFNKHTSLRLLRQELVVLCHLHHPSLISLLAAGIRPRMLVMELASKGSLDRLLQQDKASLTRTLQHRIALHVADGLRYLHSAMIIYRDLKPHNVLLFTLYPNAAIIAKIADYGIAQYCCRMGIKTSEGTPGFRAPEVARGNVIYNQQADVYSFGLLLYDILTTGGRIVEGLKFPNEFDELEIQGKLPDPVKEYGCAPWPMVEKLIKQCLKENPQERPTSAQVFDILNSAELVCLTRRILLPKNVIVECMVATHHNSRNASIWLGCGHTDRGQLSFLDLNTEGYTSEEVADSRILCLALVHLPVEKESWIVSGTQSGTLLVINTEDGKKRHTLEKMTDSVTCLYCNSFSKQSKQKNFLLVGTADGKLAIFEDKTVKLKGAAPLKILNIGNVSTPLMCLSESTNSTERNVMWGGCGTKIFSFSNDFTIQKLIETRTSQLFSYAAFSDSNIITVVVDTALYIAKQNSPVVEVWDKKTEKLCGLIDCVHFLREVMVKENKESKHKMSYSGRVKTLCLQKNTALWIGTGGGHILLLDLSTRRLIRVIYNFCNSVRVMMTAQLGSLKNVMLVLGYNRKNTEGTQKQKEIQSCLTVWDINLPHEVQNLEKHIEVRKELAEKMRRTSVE
Leucine-rich repeat serine/threonine-protein kinase 2 (Homo sapiens), Q5S007 [G2019S], sequence (Q5S007 whole entry G2019S): as the sequence (Q5S007 whole entry) above, with G2019S counted along it

SMILES | inhibition [1] | inhibition [2] | inhibition [3] | inhibition [4] | inhibition [5] | inhibition [6] | inhibition [7] | inhibition [8] | inhibition [9] | inhibition [10] | inhibition [11] | inhibition [12] | inhibition [13] | inhibition [14] | inhibition [15] | inhibition [16] | inhibition [17]
NC(=O)c1sc(-n2cnc3ccccc32)cc1OCc1ccccc1Br | 1.89% | 2.41% | 7.85% | -2.78% | -2.62% | 5.54% | 6.15% | 4.91% | 3.77% | 3.4% | -0.55% | 1.39% | 2.57% | 1.66% | 10.8% | 4.94% | 19.3%
Oc1cccc(-c2nc(-c3ccccc3)[nH]c2-c2ccncc2)c1 | 9.74% | 4.12% | 21.9% | 3.06% | 3.35% | 14.5% | 30% | 12.8% | 28.9% | 1.16% | 12.2% | -4.12% | 2.23% | 4.13% | 8.56% | 4.27% | 8.9%
CCS(=O)(=O)c1ccc(OC)c(Nc2nccc(N(C)c3ccc4c(C)n[nH]c4c3)n2)c1 | 7.2% | 29.3% | 73.9% | 0.81% | 2.48% | 6.4% | 8.1% | 5.33% | 5.98% | 1.8% | 3.08% | 1.47% | 1.99% | 5.36% | 22.5% | 8.48% | 27.3%
Cc1cc(O)cc(C)c1/C=C/c1cncc(C(=O)N(C)C)c1 | 2.81% | 0.44% | 1.22% | 1.81% | 2.36% | 3.04% | 3.56% | 4.11% | 3.14% | 6.23% | -5.4% | -1.62% | 2.21% | 4.81% | 7.82% | 3.29% | 7.6%
CN(C)C(=O)O[C@H]1CN[C@H](C#Cc2cc3ncnc(Nc4ccc(OCc5cccc(F)c5)c(Cl)c4)c3s2)C1 | 2.13% | 1.37% | 3.86% | 0.97% | 3.33% | 3.09% | 6.19% | 3.55% | 5.77% | 3.11% | 5.68% | -3.18% | 1.16% | 1.64% | 2.05% | 4.13% | 6.83%
COc1cc2ncnc(Nc3ccc4c(cnn4Cc4ccccc4)c3)c2cc1OC | 12.6% | 39.4% | 79.9% | -3.74% | 2.96% | 3.75% | 3.3% | 2.5% | 1.8% | 0.11% | -1.93% | 0.58% | 1.32% | 3.78% | 14.3% | 6.86% | 13.8%
NS(=O)(=O)c1cccc(Nc2cc(-c3ccc(F)cc3)n[nH]2)c1 | 19.7% | 2.67% | 12.1% | 1.39% | 2.54% | 5.14% | 4.96% | 3.81% | 5.31% | 0.49% | -8.3% | -1.86% | 1.25% | 4.6% | 10.5% | 5.16% | 12.2%
Cc1ccc2c(c1)/C(=N/Nc1ccc(S(N)(=O)=O)cc1)C(=O)N2 | 0.35% | -0.04% | 5.49% | 1.31% | 1.47% | 0.51% | 3.31% | 0.4% | 3.37% | 0.26% | – | 2.09% | -0.03% | 6.44% | 13.1% | 9.36% | 46.2%
COc1ccc2ncnc(Nc3ccc(OCc4ccccc4)cc3)c2c1 | 3.15% | 5.76% | 22.9% | 1.97% | 1.84% | 3.6% | 2.93% | 3.51% | 2.24% | -0.56% | – | 3.13% | 0.86% | 1.61% | 4.95% | 2.19% | 13.1%
COc1cc2ncn(-c3cc(OCc4ccccc4S(C)(=O)=O)c(C#N)s3)c2cc1OC | 20.1% | 8.67% | 39.2% | – | 4% | 5.38% | 8.14% | 4.97% | 6.91% | 5.23% | 2.83% | -0.58% | 10.8% | 25.5% | 83.7% | 60.4% | 61.8%
NS(=O)(=O)c1ccc(Nc2cc(-c3cccc(O)c3)n[nH]2)cc1 | 9.19% | 2.39% | 5.84% | 4.04% | 6.29% | 7.97% | 8.05% | 6.98% | 6.29% | 1.44% | -1.78% | 0.88% | 2.85% | 6.39% | 12.4% | 6.39% | 17.1%
NS(=O)(=O)c1ccc(-c2cc3ccncc3cc2OCc2ccccc2)cc1 | 4.23% | 3.11% | 3.16% | 0.37% | -0.77% | 4.65% | 6.35% | 5.61% | 4.49% | 2.9% | 1.99% | -1.18% | 1.31% | 2.38% | 7.53% | 1.82% | 8.17%
Cc1cc(Cl)cc2c1NC(=O)C2=NNc1ccc(S(N)(=O)=O)cc1 | 3.93% | 0.95% | 2.2% | 1.82% | 1.81% | 4.13% | 1.81% | 4.19% | 2.74% | 0.2% | 3.57% | 3.1% | 1.43% | 0.71% | 2.23% | 1.78% | 4.5%
O=C(Nc1ccc(Oc2ccc3[nH]c(NC(=O)c4ccco4)nc3c2)cc1)Nc1cc(C(F)(F)F)ccc1F | 37.4% | 0.93% | 21.9% | – | -9.02% | 4.64% | 60.7% | 3.75% | 72.5% | -0.98% | 39.9% | -2.35% | 0.94% | 15.7% | 15.8% | 9.87% | 51.6%
NC(=O)c1cccc(Nc2nccc(Nc3cccc(F)c3)n2)c1 | 57% | 4.5% | 22.5% | -0.99% | 4.21% | 0.82% | 3.59% | 1.61% | 3.25% | 0.33% | -1.43% | 0.1% | 2.52% | -0.11% | 10% | 1.9% | 18.2%
